SW480 rerep: induces DNA re-replication in SW480 colon adenocarcinoma cells | SW480 DNA re-replication, Hoechst DNA content imaging, 48 h | 340,000 tested, 1.8% active | Potency, µM (doses to about 46.1 µM), inactives show at the top dose re-replication activation, hits mostly activators; further: % of control where 0% means no effect; nearly all actives have a fitted effect of over 55% in size
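Compounds, transferred as 23 nL by pin tool, were incubated with cells for 48 hr; DNA content per nucleus was then quantified by Hoechst staining and fluorescence plate imaging.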
ELG1 repair inh: ELG1-dependent DNA repair inhibition; HEK293T ELG1-luciferase reporter, luminescence, 16 h; DNA damage induced by 5-fluorouridine; Potency, µM (doses to about 46.1 µM), inactives show top-dose activity change, negative = inhibition, most hits filed as inhibitors; 330,000 tested, 2.3% active; AID 504467; further: on the % scale 0 is the no-effect control and ±100 the full control effect; nearly all actives have a fitted effect of over 55% in size
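Overnight (16 hr) co-exposure of 2,000 cells/well to 5-fluorouridine and compound at 37 °C preceded detection. Luciferase was quantified via ONE-Glo luminescence; loss of signal denotes inhibition.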
VP16 counter: counter-screen for ROR gamma inhibitors: Gal4-VP16 reporter; Drosophila S2 Gal4-VP16 UAS-luciferase, luminescence, 20 h; Potency, µM (highest dose often 53.6 µM), without a hit: at the highest dose activity, negative = inhibition, most hits filed as inhibitors; 310,000 tested, 3.5% active;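 further: Gal4-VP16 expression switched on by copper sulfate through the metallothionein promoter; on the % scale 0 is the no-effect control and ±100 the full control effect; nearly all actives have a fitted effect of over 50% in size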
MCF10A rereplic: induces DNA re-replication in MCF 10a normal breast cells | 350,000 tested, 2.9% active | Potency, µM (series often up to 46.1 µM), for inactives: at the top dose activity, positive = re-replication, actives largely listed as activators | AID 624296 | MCF 10A DNA re-replication, Hoechst nuclear intensity, 48 h; further: % of control where 0% means no effect; nearly all actives have a fitted effect of over 50% in size
RORg inh: inhibitors of mouse ROR gamma transcriptional activity; P51450; Drosophila S2 Gal4-RORgamma UAS-luciferase reporter, 20 h; Potency, µM (series often up to 53.6 µM), for the others: at the highest dose activity change, negative = inhibition, most hits filed as inhibitors; 310,000 tested, 5.4% active; AID 2551; further: on the % scale 0 is the no-effect control and ±100 the full control effect; nearly all actives have a fitted effect of over 60% in size
Target sequence (P51450 whole entry, looked up, the tested form may be a part): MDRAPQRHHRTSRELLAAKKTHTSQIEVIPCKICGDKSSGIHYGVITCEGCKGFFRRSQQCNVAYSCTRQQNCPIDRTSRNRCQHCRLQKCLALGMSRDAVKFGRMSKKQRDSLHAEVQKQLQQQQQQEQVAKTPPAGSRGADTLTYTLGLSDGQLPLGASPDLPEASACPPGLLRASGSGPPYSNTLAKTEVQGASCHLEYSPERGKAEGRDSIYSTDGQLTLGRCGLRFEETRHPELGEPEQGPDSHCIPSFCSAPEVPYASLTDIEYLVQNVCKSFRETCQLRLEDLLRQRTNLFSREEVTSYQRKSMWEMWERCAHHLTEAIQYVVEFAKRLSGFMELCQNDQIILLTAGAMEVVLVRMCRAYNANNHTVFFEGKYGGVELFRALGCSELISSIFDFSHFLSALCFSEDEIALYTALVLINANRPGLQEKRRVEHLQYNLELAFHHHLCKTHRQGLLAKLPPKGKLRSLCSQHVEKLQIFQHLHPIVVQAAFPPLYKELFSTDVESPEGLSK
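Stably transfected Drosophila Schneider cells are the test system, with ROR gamma fused to Gal4 and luciferase under UAS control; luminescence is read after 20 hr of 700 uM copper sulfate induction at ambient temperature.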
* hit, by the source's call; ? = inconclusive; / = no result given; [ ] = dose if it differs, or a comment. A selection: hits, their analogues and other compounds. The true share with any hit is near 10%. The call rests on the fitted dose curve; in most records, active means well fitted curve in the direction sought with a large enough effect; inconclusive means small, poorly fitted or top-dose-only effect, or another doubt; inactive means no such curve, though single readings can be large; an effect the other way counts as inactive or inconclusive. Potency means the concentration at half of the fitted maximal effect.

SMILES	SW480 rerep	ELG1 repair inh	VP16 counter	MCF10A rereplic	RORg inh
CCc1cc(C(=O)NC2CCCc3c2cnn3-c2cccc(C)c2C)n(C)n1 (configuration not stated)	9.4%	?	?	?	-30.1%
COc1ccc(NC(=S)N2CCN(S(C)(=O)=O)CC2)cc1	?	-9.6%	0.7%	5.3%	30.0%
CN1CCN(C(=O)CN(C)S(=O)(=O)c2ccc3ccccc3c2)CC1	-1.3%	6.6%	-11.5%	13.1%	0.1%
Cc1nn(-c2ccccc2)c(C)c1NC(=O)COc1ccc(Br)cc1Cl	-4.7%	23.1µM*	-10.7%	?	?
CCCOc1ccc2cc(-c3ccccn3)c(=O)oc2c1	?	?	5.01µM*	?	7.08µM*
COc1cccc(NC(=S)N(CCCN2CCOCC2)C(C)c2cc3ccccc3o2)c1 (configuration not stated)	-15.7%	1.6%	?	3.8%	11.2µM*
O=c1[nH]c2cc(Cl)ccc2n1-c1ccccc1	1.3%[9.22 µM]	-3.7%	-2.9%	0.1%	15.3%
O=C(CSc1nc(Cc2ccccc2)nc2ccccc12)c1ccc2c(c1)OCCO2	3.6%	?	?	?	6.31µM*
COc1ccc(-c2c(C#N)c(SCC(=O)c3cc4ccccc4oc3=O)nc(C)c2C(=O)Nc2ccccc2)cc1	20.6µM*	?	?	5.17µM*	-36.4%
COc1ccc(NC(=O)CN(C)C(=O)C(C)Oc2ccc(Br)cc2)cc1 (configuration not stated)	-1.4%	-3.3%	/	3.9%	/
COc1ccc(N2CCN(CCCNC(=O)c3ccc(CS(=O)(=O)c4ccc(Cl)cc4)o3)CC2)cc1	23.0%	-16.3%	6.9%	?	9.1%
CCCCNC(=O)C1CC(=O)N(CCc2ccc(C)cc2)C1 (configuration not stated)	0.9%	-7.4%	-6.5%	4.7%	7.2%
CC(CCc1ccccc1)NC(=O)COC(=O)C(CCC(N)=O)NC(=O)c1ccc(F)cc1 (configuration not stated)	-0.2%	16.6%	/	4.2%	/
CCCc1nc2ccccc2n1C(=S)SC	-6.0%	13.7%	?	10.8%	11.2µM*
C/C=C(/C)C(=O)O[C@H]1CC(C)=CC(=O)[C@@]2(C)CC[C@@](O)(C(C)C)[C@H]12	/	/	-4.6%	/	-8.2%
Cc1cccc(C)c1NC1=NC(=S)N(c2ccc(C(=O)O)cc2)C12CCCCC2	-1.7%	-10.3%	1.9%	4.2%	19.6%
COc1ccc(CNC(=O)C(=O)NCC2OCCN2S(=O)(=O)c2ccc3c(c2)OCCO3)cc1 (configuration not stated)	-0.5%	?	-1.1%	0.0%	17.5%
O=C(Nc1nc2cc3c(cc2s1)OCCO3)c1ccncc1	3.7%	?	-21.2%	2.2%	-30.3%
COc1cc(OC)c(CN2CCCN(C)CC2)cc1Br	-3.2%	-10.9%	-13.6%	?	-11.7%[1.91 µM]
CCOc1cc(C)nc(NCc2ccccc2)n1	?	19.8%	13.4%	11.6µM*	-39.3%
Cc1cccc(NC(=O)[C@H](Cc2c[nH]c3ccccc23)NC(=O)[C@@H]2Cc3ccccc3CN2)c1	20.6µM*	?	-7.6%	16.4µM*	8.7%
CCCN(Cc1ccccc1)C(=S)Nc1ccc(C(C)=O)cc1	23.3%[1.84 µM]	-2.0%	10µM*	?	4.47µM*
Cc1ccc(NC(=O)c2cc(NC(=O)c3ccco3)ccc2N2CCOCC2)cc1Cl	-5.5%	16.4µM*	-2.8%	2.2%	0.3%
C/C(=C\C(=O)c1ccc(Br)cc1)Nc1ccc(Cl)cc1	1.6%	?	11.2µM*	8.6%	7.08µM*
CC12CC3CC(C)(C1)CC(C(=O)Nc1nncs1)(C3)C2	?	-25.1%	17.8µM*	0.1%	?
SMILES	SW480 rerep	ELG1 repair inh	VP16 counter	MCF10A rereplic	RORg inh
Oc1ccc(Nc2nc(Cl)nc(NCc3ccco3)n2)cc1	?	6.7%	28.2%	?	6.7%[10 µM]
Cc1cc(C=C2C(=O)c3ccccc3C2=O)c(C)n1-c1cccc(C(=O)O)c1	3.7%	?	-1.2%	14.6%	-5.6%
Cc1ccc2[nH]c3c(=O)n(CC(=O)Nc4ccccc4N4CCN(C)CC4)ncc3c2c1	20.6µM*	?	-3.3%	?	-18.3%
S=C(NCCSCc1ccc(Cl)c(Cl)c1)Nc1ccccc1	?	/	/	25.9µM*	/
O=C(NNC(=O)c1ccccc1C(=O)O)c1ccc(-c2ccccc2)cc1	/	?	1.4%	/	14.1µM*
CCC(C(=O)N1CCCC1)n1nc(C)c2c(C)n(-c3ccccc3)nc2c1=O (configuration not stated)	20.6µM*	15.4%	9.1%	-0.4%	-16.5%
Cc1ccccc1S(=O)(=O)N1[C@@H](c2ccc(Cl)cc2)C(C(=O)O)=CC[C@H]1c1ccc(Cl)cc1	1.7%	0.4%	/	16.4µM*	/
NC(=O)c1ccc(N2CCN(c3ccccc3F)CC2)c([N+](=O)[O-])c1	-20.0%	?	-18.4%	-5.8%	?
COc1ccccc1NC(=O)c1cc2ccccc2o/c1=N\O	0.6%	?	-26.0%	7.7%	?
Cc1cccc2nc(COc3ccc(-c4ccccc4)cc3)cn12	/	?	3.0%	/	12.6µM*
COc1ccc(-c2cn[nH]c2-c2ccc(OCC(=O)NN)cc2O)cc1OC	-2.5%	2.5%	7.1%	-1.7%	?
C=C(C)CN=c1scc(C)n1/N=C/c1ccco1	2.0%	18.3%	-1.4%	17.0%	?
COC(=O)c1ccc(C)c(NS(=O)(=O)c2ccc(OC)cc2)c1	0.259µM*	?	-12.3%	?	?
CC1(C)CC(=O)C(C=NCCN2CCOCC2)=C(O)C1	6.51µM*	6.1%	-13.1%	-4.8%	-4.0%
CN(C)CCOC(=O)C12CC3CC(C1)CC(C(=O)OCCN(C)C)(C3)C2	-58.4%	15.1%	-2.8%	7.9%	-2.3%
COc1ccccc1[C@H]1C(c2cccc(C)c2)=NN(c2ccccc2)[C@@H]1CO	0.326µM*	-24.6%	-4.5%	?	28.7%
O=C(Nc1nnc(CSCc2ccccc2F)s1)c1cccc([N+](=O)[O-])c1	3.3%	-8.0%	5.01µM*	5.5%	4.47µM*
CC(=O)c1cc2c(cc1NC(=O)c1cccc(S(=O)(=O)N3CCN(C)CC3)c1)OCO2	-5.5%	5.8%	-3.3%	2.3%	4.3%
CCOc1ccc(-c2cn[nH]c2N)cc1	?	12.1%	-6.1%	18.4µM*	33.7%
COc1ccc(S(=O)(=O)N(C(=O)c2ccncc2)c2ccc3oc4c(c3c2)CCCC4)cc1	?	?	-6.0%	3.26µM*	24.1%
COC(=O)C1=C(C)Nc2nc3ccccc3n2C1c1cc(OC)c(OC)c(OC)c1 (configuration not stated)	-30.6%	?	-13.8%	-11.5%	12.6µM*
COc1ccc(NC(=O)CN(C)C(=O)c2oc3c(ccc4ccccc43)c2C)cc1	11.8%	?	/	?	/

Screening data from PubChem BioAssay.
